The values that follow come from ChEMBL document CHEMBL4513146, “CO-ADD screening of Karazin Kharkiv National University (Ukraine) compounds”.

Molecules are shown by their SMILES. Measured potencies and affinities stand elsewhere.

One assay deals with Staphylococcus aureus. Particulars: Concentration 32 ug.mL-1;; ASSAY_TEST Inhibition of Bacterial Growth; detection method Absorption (OD600); MEDIA CAMHB; plate type 384well; NBS; CORNING #3640; time 18 hr.
A further assay concerns Escherichia coli. Particulars: Concentration 32 ug.mL-1;; ASSAY_TEST Inhibition of Bacterial Growth; detection method Absorption (OD600); MEDIA CAMHB; plate type 384well; NBS; CORNING #3640; time 18 hr.

On to `CCCn1c(=O)c2sccc2n2c(=O)n(CC(=O)c3cccc(OC)c3)nc12`, for which the Inhibition in the assay on Staphylococcus aureus is 2.99%; in the assay on Escherichia coli it was -2.97%.

In the case of `Cc1cccc(N(Cc2ccccc2)S(=O)(=O)c2cccn3c(C)nnc23)c1`, the Inhibition was 19.49% with Staphylococcus aureus and -3.05% in the assay with Escherichia coli.

For `COc1ccc(-n2ccn3c(-c4ccc([N+](=O)[O-])cc4)nnc3c2=O)cc1Cl`, the Inhibition turned out to be 17.28% in the assay on Staphylococcus aureus and 1.52% with Escherichia coli.

As for `CCC(C)NC(=O)Cn1nc2n(CCC(=O)NC3CCCCC3)c(=O)c3ccccc3n2c1=O` (centres undefined), the Inhibition with Staphylococcus aureus is on record as -5.52%; in the assay with Escherichia coli, -15%.

Consider `Cc1ccc(NC(=O)CSc2nnc3c(=O)n(-c4ccc(C)c(C)c4)ccn23)c(Cl)c1`, for which the values for the Inhibition in the assay on Staphylococcus aureus and with Escherichia coli were 11.19% and -1.65%, respectively.

`COc1ccccc1Cn1c(=O)c2sccc2n2c(=O)n(CC(=O)c3ccc(C)cc3C)nc12`: the Inhibition in the assay with Staphylococcus aureus is on record as -4.72%; in the assay on Escherichia coli it was -4.83%.

For the compound `CC(C)CCn1c(=O)c2sccc2n2c(=O)n(Cc3ccccc3Cl)nc12`, the Inhibition is on record as 8.43% with Staphylococcus aureus and 1.09% in the assay with Escherichia coli.

Regarding `CSc1cccc(NC(=O)Cn2nc3c(Oc4cc(C)cc(C)c4)nccn3c2=O)c1`, the Inhibition in the assay with Staphylococcus aureus is recorded as 3.38%; in the assay with Escherichia coli, -5.29%.

Take `COc1ccc(-c2cc3c4nnc(SCC(=O)Nc5ccccc5C(F)(F)F)n4ccn3n2)cc1`: the Inhibition is recorded as -10.53% in the assay with Staphylococcus aureus and 1.87% with Escherichia coli.

As to `Cc1cc(C)cc(N(Cc2ccc(Cl)cc2)S(=O)(=O)c2cccn3c(C)nnc23)c1`, the results for the Inhibition with Staphylococcus aureus and in the assay on Escherichia coli were 9.89% and -11.68%, respectively.

`COc1ccc(NC(=O)c2ccc3nn(CC(=O)Nc4ccc(C(C)=O)cc4)c(=O)n3c2)cc1`: the Inhibition in the assay with Staphylococcus aureus was 15.44%; in the assay on Escherichia coli, -1.93%.

Take `CC1CCCN(c2nccn3c(=O)n(CC(=O)Nc4ccc(F)cc4F)nc23)C1` (centres undefined): the Inhibition in the assay with Staphylococcus aureus is -0.93%; with Escherichia coli, -3.03%.

For `O=C(CSc1nnc2c(=O)n(-c3ccccc3)ccn12)Nc1cccc(F)c1`, the Inhibition with Staphylococcus aureus is listed as 13%; with Escherichia coli it was -3.48%.

For `O=C(Cn1nc2c(Sc3cccc(F)c3)nccn2c1=O)Nc1cccc(C(F)(F)F)c1`, the results for the Inhibition in the assay with Staphylococcus aureus and in the assay with Escherichia coli were 12.33% and -0.7%, respectively.

For `CSc1cccc(NC(=O)Cn2nc3ccc(-c4ccccc4)nn3c2=O)c1`, the results for the Inhibition in the assay on Staphylococcus aureus and with Escherichia coli were -12.73% and -15.49%, respectively.

`Cc1ccc(CNC(=O)c2ccc3nn(CC(=O)Nc4ccc(C(F)(F)F)cc4)c(=O)n3c2)cc1`: the Inhibition is listed as -2.47% in the assay on Staphylococcus aureus and -0.22% with Escherichia coli.

With `Cc1cccc(NC(=O)CSc2nnc3ccc(C(=O)Nc4cccc(F)c4)cn23)c1`, the values for the Inhibition in the assay with Staphylococcus aureus and with Escherichia coli were 8.5% and -1.74%, respectively.

For `CCc1ccc(N(Cc2ccccc2Cl)S(=O)(=O)c2cccn3c(C)nnc23)cc1`, the Inhibition in the assay with Staphylococcus aureus came out at 18.06%; in the assay on Escherichia coli, 0.45%.

On to `O=C(CSc1nnc2c(=O)n(-c3ccccc3)ccn12)Nc1ccc(Br)cc1F`, for which the Inhibition in the assay on Staphylococcus aureus is given as 2.85%; in the assay with Escherichia coli, -9.92%.

For the compound `O=C(Cn1nc2c3cc(-c4ccc(F)cc4)nn3ccn2c1=O)N1CCN(c2ccccc2F)CC1`, the figures for the Inhibition in the assay with Staphylococcus aureus and with Escherichia coli were -6.33% and 3.42%, respectively.

Consider `COc1cccc(-n2ccn3c(SCC(=O)c4cc(C)c(C)cc4C)nnc3c2=O)c1`, for which the figures for the Inhibition with Staphylococcus aureus and in the assay on Escherichia coli were 15.67% and -4.7%, respectively.

On to `CCc1nnc2c(S(=O)(=O)N(Cc3cccc(F)c3)c3cccc(C)c3)cccn12`, for which the figures for the Inhibition in the assay on Staphylococcus aureus and with Escherichia coli were 12.77% and -0.95%, respectively.

In the case of `Cc1ccc(-c2ccc3nn(CC(=O)Nc4ccc(C#N)cc4)c(=O)n3n2)cc1C`, the Inhibition in the assay with Staphylococcus aureus was found to be 8.65%; in the assay on Escherichia coli it was 0.46%.

For the compound `O=S(=O)(c1cccn2cnnc12)N(Cc1ccccc1F)c1ccc(F)c(F)c1`, the Inhibition is -22.58% with Staphylococcus aureus and 5.15% with Escherichia coli.

On to `COc1ccc(CNC(=O)Cn2nc3c(N4CCN(c5ccccc5)CC4)nccn3c2=O)cc1`, for which the Inhibition amounted to 21.01% with Staphylococcus aureus and 2.9% with Escherichia coli.

As to `COc1ccc(N(Cc2cccc(F)c2)S(=O)(=O)c2ccc3nnc(C)n3c2)cc1`, the results for the Inhibition in the assay with Staphylococcus aureus and in the assay on Escherichia coli were -0.61% and -14.24%, respectively.

Consider `COc1ccc(-c2cc3c4nn(CC(=O)Nc5ccccc5Cl)c(=O)n4ccn3n2)cc1`, for which the Inhibition with Staphylococcus aureus is given as -2.84%; in the assay with Escherichia coli, -5.57%.

With `O=C(Cn1nc2c(SC3CCCCC3)nccn2c1=O)Nc1ccc(F)c(Cl)c1`, the Inhibition is -11.33% in the assay with Staphylococcus aureus and -12.19% with Escherichia coli.

`COc1ccccc1-n1ccn2c(SCc3cc(C)ccc3C)nnc2c1=O`: the Inhibition in the assay with Staphylococcus aureus was 12.05%; with Escherichia coli, -5.03%.

On to `CCCCN(C)c1ccc2nnc(CCc3nc(-c4ccc(C(F)(F)F)cc4)no3)n2n1`, for which the Inhibition in the assay with Staphylococcus aureus is 7.8%; in the assay with Escherichia coli, -3.35%.

As for `Cc1cc(C)cc(N(Cc2ccc(F)cc2)S(=O)(=O)c2cccn3c(C)nnc23)c1`, the figures for the Inhibition with Staphylococcus aureus and in the assay with Escherichia coli were -7.01% and -9.2%, respectively.

Take `COc1ccc(CNC(=O)Cn2nc3c4cc(-c5ccc(OC)cc5)nn4ccn3c2=O)cc1`: the Inhibition in the assay on Staphylococcus aureus is -1.74%; in the assay on Escherichia coli, -1.87%.
